The whole screen tested about 190,000 compounds, of which about 10 (0.005%) were called active. The list is a sample of the results. Values without a mark were called inactive.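 The calls were made as follows: active = activation factor of 2 or more at 20 µM, relative to plate controls; inactive = the rest.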
Each compound was assayed against Mannose-6-phosphate isomerase (Homo sapiens) (UniProt P34949) (assay: activators of human PMI, primary screen, biochemical, fluorescence intensity, near-Km mannose 6-phosphate (AID 1214)). Conditions: purified human PMI, coupled resazurin fluorescence, 20 min; at 20 µM; hits give high values; 1 = vehicle control, 0 substrate-free wells.
Sequence of Mannose-6-phosphate isomerase (Homo sapiens) (P34949 whole entry, looked up): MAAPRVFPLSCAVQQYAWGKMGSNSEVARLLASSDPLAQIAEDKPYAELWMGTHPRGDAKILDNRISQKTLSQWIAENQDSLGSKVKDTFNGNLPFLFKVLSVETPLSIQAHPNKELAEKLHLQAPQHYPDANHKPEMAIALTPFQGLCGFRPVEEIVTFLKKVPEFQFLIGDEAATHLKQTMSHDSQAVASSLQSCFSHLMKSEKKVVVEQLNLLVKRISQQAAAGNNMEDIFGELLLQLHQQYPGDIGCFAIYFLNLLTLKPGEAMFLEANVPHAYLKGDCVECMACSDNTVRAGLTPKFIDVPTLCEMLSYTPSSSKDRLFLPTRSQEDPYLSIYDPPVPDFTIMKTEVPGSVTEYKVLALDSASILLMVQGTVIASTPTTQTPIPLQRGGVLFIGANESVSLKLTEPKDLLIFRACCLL

| SMILES | activation factor |
| --- | --- |
| CCOC(=O)C1CCN(S(=O)(=O)c2cc(F)ccc2OC)CC1 | 1 |
| COCCNc1nc2nonc2nc1N(C)Cc1ccc(C)cc1 | 0.9 |
| Cc1ccc(NC(=O)CC(=O)Nc2ccc(C)cc2)cc1 | 1 |
| CCOC(=O)C1=C(N)N(c2ccc(C)cc2)C2=C(C(=O)CCC2)C1c1cccs1 (stereo not drawn) | 1 |
| CN(C)/C=C(/C(=O)c1ccccc1Cl)S(C)(=O)=O | 1 |
| COC(=O)c1nc(NC(=O)c2ccc(C(C)(C)C)cc2)n[nH]1 | 1.1 |
| CC(C)Oc1ccc(/C=C(\NC(=O)/C=C/c2ccco2)C(=O)NCCc2nc3ccccc3[nH]2)cc1 | 0.9 |
| O=C(c1ccccc1)c1ccc(OCC(O)CN2CCCC2)cc1 (stereo not drawn) | 1 |
| COc1cc(S(=O)(=O)N2CCOCC2)ccc1NC(=O)COc1ccc(N(C)S(=O)(=O)c2ccc(C)cc2)cc1 | 1 |
| Cc1cc(C#N)c(SCC(N)=O)nc1-c1ccc(F)cc1 | 1.1 |
| CC1=NNC(=O)C1CCC(=O)N/N=C\c1cccc(Cl)c1 (stereo not drawn) | 1 |
| CCOC(=O)c1sc2nc(C)nc(SCC(N)=O)c2c1C | 1.1 |
| COC(=O)c1cc(NC(=O)c2nn(C)c(=O)c3ccccc23)cc(C(=O)OC)c1 | 1 |
| CCC(C(=O)Nc1ccc(C(C)C)cc1)c1ccccc1 (stereo not drawn) | 1 |
| CC(C)(C)c1ccc(/C=C/C(=O)Nc2ncccn2)cc1 | 1 |
| COC(=O)c1ccc(NC(=O)CSc2nncc3ccc(OC)c(OC)c23)cc1 | 1 |
| COc1ccc(OCC(O)CNC(=O)Nc2ccc(Cl)cc2)cc1 (stereo not drawn) | 0.9 |
| Cc1ccc(CN2CCN(/N=C/c3cccnc3)CC2)c(C)c1 | 1.1 |
| CCC(C)(C)NC(=O)CN(Cc1cccs1)C(=O)CNS(=O)(=O)c1ccc(F)cc1 | 1.1 |
| COc1cccc(CC2(CO)CCCN(CC3=Cc4cc(OC)ccc4OC3)C2)c1 (stereo not drawn) | 0.9 |
| CC1CCN(c2ccc(C(=O)NCc3ccc4c(c3)OCO4)cc2[N+](=O)[O-])CC1 | 0.8 |
| Cc1cccc(C2=N/C(=C/c3cccs3)C(=O)O2)c1 | 1 |

| SMILES | activation factor |
| --- | --- |
| CCc1cc(C(=O)OC)c(NC(=O)CC2Sc3ccc(C(F)(F)F)cc3NC2=O)s1 (stereo not drawn) | 0.9 |
| Cc1ccc(C(=O)N/C(=C/c2ccc(-c3cccc([N+](=O)[O-])c3)o2)C(=O)NCCCN(C)C)cc1 | 1 |
| COC(=O)NNC(=O)C1CCC(C)CC1 (stereo not drawn) | 1.1 |
| COC(=O)C(NS(=O)(=O)c1ccc(F)cc1)c1ccccc1 (stereo not drawn) | 1 |
| COc1ccc(Cl)cc1NC(=O)Cn1nc(-c2ccc(C)cc2)n(C)c1=S | 1.1 |
| CCc1ccc(N(CC(=O)Nc2sc3c(c2C(=O)OC)CCCC3)S(C)(=O)=O)cc1 | 0.8 |
| CN(CCOc1ccc(Br)cc1)CC(=O)Nc1cccc(S(=O)(=O)NC2=NCCC2)c1 | 0.9 |
| OCCC1CN(Cc2ccc3nsnc3c2)CCN1C1CCCCC1 (stereo not drawn) | 0.9 |
| O=C(CSc1nnc2ccc(-c3ccncc3)nn12)N1CCCCC1 | 1 |
| COc1cccc(C(=O)NCCSc2ccc(Br)cc2)c1 | 1.1 |
| N#CCOc1ccc(C2=NO[C@@H]3[C@@H]4C[C@@H]([C@H]5C(=O)N(c6ccc7c(c6)OCO7)C(=O)[C@@H]45)[C@H]23)cc1 | 0.9 |
| Cn1cc(/C=C/C(=O)N2CCCC(C(=O)c3ccc(C(F)(F)F)cc3)C2)cn1 (stereo not drawn) | 1 |
| COc1ccc(CCCc2nnc(SCc3nc4ccccc4c(=O)[nH]3)n2C)cc1 | 1 |
| CN(C)c1ccc(/C=N/NC(=O)C(O)c2ccc(Br)cc2)cc1 (stereo not drawn) | 1 |
| Nc1nc(NC(=O)/C=C/c2ccccc2)nn1-c1ccccc1 | 1 |
| COc1ccc(OC)c(C(=O)c2ccc(C(=O)N3CCN(Cc4csc(C)n4)CC3)cc2)c1 | 1 |
| O=C(Cc1ccccc1)NCC1OCCc2ccccc21 (stereo not drawn) | 0.9 |
| O=Cc1ccc(OCc2cn3ccccc3n2)cc1 | 1.1 |
| CCCCC1S/C(=N/N=C/c2cccs2)NC1=O (stereo not drawn) | 1.3 |
| Cc1cc2oc(C(=O)Nc3c(C)n(C)n(-c4ccccc4)c3=O)c(C)c2cc1Cl | 1.1 |
| CN1CCC(=NNC(=O)c2ccc(N(Cc3ccc(Cl)cc3)S(C)(=O)=O)cc2)CC1 | 0.8 |

— PubChem BioAssay AID1214 (Sanford-Burnham Center for Chemical Genomics, 2008)
